# Assay results published in PubChem BioAssay (NCATS).
# Several values for one entry are separate records, joined by “and”; a condition that tells them apart may be missing. Equal entries are not always repeated. Inconclusive results are not listed. Entries that show only a call come without a potency. Activity calls are given as the source filed them. Unless noted, calls follow the shape of the dose curve; as a rule, active = well fitted curve in the direction sought with a large enough effect; inconclusive = small, poorly fitted or top-dose-only effect, or another doubt; inactive = no such curve, though single readings can be large; an effect the other way counts as inactive or inconclusive.
# Legend:
# [1] = Cytotoxicity counterscreen for inhibitors of SARS-CoV-2 cell entry (AID 1645845; calls by dose curve; also: nearly all actives have a fitted effect of over 50% in size; also: potency is read from the fitted curve at half-maximal effect)
# Method in brief: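 After a 15 min room-temperature ATPLite 1step step, luminescence reflected ATP remaining in HEK293-ACE2 cells exposed to compound for 1 h plus 48 h at 37 C, with percent activity set by cell and no-cell controls.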
# [2] = system: HEK293; experiment: Cytotoxic Profiling of Annotated Libraries Using Quantitative High-Throughput Screening (AID 1296008); conditions: Five cell lines viability, CellTiter-Glo ATP luminescence, 48-72 h; max response: stronger effect = lower value; also: nearly all actives have a fitted effect of over 60% in size; also: potency is read from the fitted curve at half-maximal effect
# Method in brief: (§1)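 Compounds were pin-transferred onto cells and incubated 48 or 72 hr at 37 degree Celsius, 95% humidity. CellTiter-Glo was added, plates sat 10 min at room temperature, then ATP-coupled luminescence was imaged as the viability read-out.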
# [3] = system: PA-1; experiment: Primary qHTS to identify gynecologic anti-cancer compounds using libraries of approved drugs and bioactive compounds (AID 1345084); conditions: Gynecologic cancer cell panel viability, ATPlite luminescence, 48 h; series mostly up to 57.5 µM; also: nearly all actives have a fitted effect of over 55% in size
# Method in brief: (§2)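 Five-concentration response, 48 h; readout is ATP-driven luciferase luminescence.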
# [4] = system: Tov-21-G; experiment: as above; conditions: Gynecologic cancer cell panel viability, ATPlite luminescence, 48 h; series mostly up to 57.5 µM
# Method in brief: as §2
# [5] = system: NIH3T3; experiment: Cytotoxic Profiling of Annotated Libraries Using Quantitative High-Throughput Screening (AID 1296008); conditions: Five cell lines viability, CellTiter-Glo ATP luminescence, 48-72 h; max response: stronger effect = lower value; also: nearly all actives have a fitted effect of over 60% in size; also: potency is read from the fitted curve at half-maximal effect
# Method in brief: as §1
# [6] = system: C33A; experiment: Primary qHTS to identify gynecologic anti-cancer compounds using libraries of approved drugs and bioactive compounds (AID 1345084); conditions: Gynecologic cancer cell panel viability, ATPlite luminescence, 48 h; series mostly up to 57.5 µM; also: nearly all actives have a fitted effect of over 55% in size
# Method in brief: as §2
# [7] = system: CAOV3; experiment: as above; conditions: Gynecologic cancer cell panel viability, ATPlite luminescence, 48 h; series mostly up to 57.5 µM
# Method in brief: as §2
# [8] = system: SKOV3; experiment: as above; conditions: Gynecologic cancer cell panel viability, ATPlite luminescence, 48 h; series mostly up to 57.5 µM
# Method in brief: as §2
# [9] = target: Luciferin 4-monooxygenase (Photinus pyralis) (UniProt P08659); experiment: Biochemical firefly luciferase enzyme assay for NPC (AID 624030); also: nearly all actives have a fitted effect of over 70% in size; also: potency is read from the fitted curve at half-maximal effect;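 as to activity change, negative = inhibition: purified P. pyralis luciferase at 10 nM with luciferin and ATP substrate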
# Method in brief: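 Counter-screen for direct inhibition of the luciferase enzyme by approved-drug library compounds, run at 10 nM enzyme in 50 mM Tris acetate (final). Luminescence was read within 5 min of enzyme-buffer addition and normalized to PTC124 versus DMSO (0%).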
# [10] = Drug repurposing screens with cells derived from glioblastoma tumor samples (AID 1345199); conditions: GBM patient neurospheres viability, ATP luminescence, 48 h; Potency: tumour line A; series mostly up to 45.9 µM; also: nearly all actives have a fitted effect of over 40% in size
# Method in brief: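 Primary testing used CD133+ neurospheres from four GBM patients, seven concentrations, 48 h exposure and ATP-based viability; confirmation added three slower-growing patient lines.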
# [11] = Primary qHTS for Huh7 cytotoxicity: counterscreen for inhibitors of MERS-S pseudotyped particle cell entry (AID 1479147; calls by dose curve); conditions: outcome: dose series up to 57.1 µM unless noted
# [12] = Primary qHTS for Vero E6 cytotoxicity: counterscreen for inhibitors of SARS-S pseudo-typed particle cell entry (AID 1479150; calls by dose curve); conditions: outcome: dose series up to 57.1 µM unless noted
# [13] = target: Cytochrome P450 2D6 (Homo sapiens) (UniProt P10635); experiment: Cytochrome P450 family 2 subfamily D member 6 (CYP2D6) small molecule antagonists: luciferase biochemical (cell-free) qHTS assay (AID 1645840; active = well fitted curve in the direction sought with a large enough effect in the repeat runs; an effect the other way counts as inactive or inconclusive; also: nearly all actives have a fitted effect of over 55% in size; also: potency is read from the fitted curve at half-maximal effect)
# Method in brief: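 P450-Glo CYP2D6 system: proluciferin substrate converted by enzyme to luciferin, read by luminescence proportional to activity. Enzyme-substrate mix with compound 10 min at room temperature, then NADPH regeneration 1 h before detection reagent.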
# [14] = qHTS Assay for Lipid Storage Modulators (AID 1519; calls by dose curve); conditions: Drosophila S3 cells, BODIPY lipid droplet/cell ratio, laser cytometry, cells loaded with oleic acid; for activity change, negative = inhibition: at 57.5 µM (top of the series)
# Method in brief: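 Cells seeded at 5,000 per well were treated with compounds over a concentration series and loaded with oleic acid (400 uM, as added). Lipid droplet fluorescence (488 nm excitation, 500-530 nm channel) was read by laser-scanning cytometry and normalized to 20 uM Triacsin C.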
# [15] = Primary qHTS to identify inhibitors of SARS-CoV-2 cell entry (AID 1645846; calls by dose curve; also: nearly all actives have a fitted effect of over 45% in size); conditions: activity change, negative = inhibition: at 57.1 µM (top of the series) unless noted
# Method in brief: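 Entry measured by luciferase signal 48 h after adding SARS-CoV-2-S pseudotyped MLV particles to HEK293-ACE2 cells preincubated 1 h with compounds. Normalisation: bald particles and spike particles.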
# [16] = system: Es-2; experiment: Primary qHTS to identify gynecologic anti-cancer compounds using libraries of approved drugs and bioactive compounds (AID 1345084); conditions: Gynecologic cancer cell panel viability, ATPlite luminescence, 48 h; series mostly up to 57.5 µM; also: nearly all actives have a fitted effect of over 55% in size
# Method in brief: as §2
# [17] = system: HeLa; experiment: as above; conditions: Gynecologic cancer cell panel viability, ATPlite luminescence, 48 h; series mostly up to 57.5 µM
# Method in brief: as §2
# [18] = system: Hek293T; experiment: as above; conditions: Gynecologic cancer cell panel viability, ATPlite luminescence, 48 h, control line for the selectivity index; series mostly up to 57.5 µM
# Method in brief: as §2
# [19] = system: Tov112D; experiment: as above; conditions: Gynecologic cancer cell panel viability, ATPlite luminescence, 48 h; series mostly up to 57.5 µM
# Method in brief: as §2
# [20] = measured here: cell count channel max response
# [21] = measured here: lipid channel max response
# Cytochrome P450 2D6 (Homo sapiens), sequence (P10635 whole entry, looked up): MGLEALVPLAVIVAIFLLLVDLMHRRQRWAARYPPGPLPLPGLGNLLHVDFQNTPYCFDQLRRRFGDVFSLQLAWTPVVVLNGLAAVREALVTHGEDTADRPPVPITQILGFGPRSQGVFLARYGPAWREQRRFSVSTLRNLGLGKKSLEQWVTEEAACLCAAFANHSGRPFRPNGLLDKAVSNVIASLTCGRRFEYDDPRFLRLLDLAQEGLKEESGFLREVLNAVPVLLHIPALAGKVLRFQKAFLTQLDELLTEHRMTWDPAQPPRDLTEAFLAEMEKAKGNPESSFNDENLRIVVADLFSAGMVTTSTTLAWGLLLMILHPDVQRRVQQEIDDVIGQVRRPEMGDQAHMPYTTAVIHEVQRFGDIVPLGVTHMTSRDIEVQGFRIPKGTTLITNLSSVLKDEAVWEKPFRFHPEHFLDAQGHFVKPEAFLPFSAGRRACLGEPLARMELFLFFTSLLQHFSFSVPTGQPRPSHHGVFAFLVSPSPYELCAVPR
# Luciferin 4-monooxygenase (Photinus pyralis), sequence (P08659 whole entry, looked up): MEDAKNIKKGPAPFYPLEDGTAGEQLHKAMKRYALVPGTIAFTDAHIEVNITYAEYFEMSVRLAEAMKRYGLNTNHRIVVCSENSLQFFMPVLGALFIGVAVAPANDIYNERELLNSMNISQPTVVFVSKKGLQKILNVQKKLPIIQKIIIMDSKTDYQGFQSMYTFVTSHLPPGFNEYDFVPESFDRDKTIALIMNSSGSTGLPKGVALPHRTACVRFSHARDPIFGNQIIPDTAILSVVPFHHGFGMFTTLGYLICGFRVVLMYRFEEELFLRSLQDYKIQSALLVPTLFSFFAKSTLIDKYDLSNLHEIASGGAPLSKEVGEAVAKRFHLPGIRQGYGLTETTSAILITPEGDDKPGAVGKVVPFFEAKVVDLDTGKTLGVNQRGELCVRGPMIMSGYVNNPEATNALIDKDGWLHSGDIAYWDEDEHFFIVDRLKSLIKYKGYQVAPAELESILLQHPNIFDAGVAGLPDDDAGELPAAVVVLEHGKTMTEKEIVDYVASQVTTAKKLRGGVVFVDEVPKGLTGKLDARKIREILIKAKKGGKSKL
compound,measurement,setting,value
CC[C@H]1/C=C\C=C/C[C@@H](C)[C@H](O)[C@@](C)(O)C(=O)[C@@H](C)[C@H](O)[C@@H](C)C(=O)[C@@H](C)[C@H](O)[C@@H](C)/C=C\C(=O)O[C@@H]2[C@H](C)[C@H](CC1)O[C@]1(CC[C@H](C)[C@H](C[C@@H](C)O)O1)[C@H]2C,Potency,[1],20 µM (active)
same,max response,[2],-112% (inactive)
same,Potency,[3],inactive
same,Potency,[4],inactive
CC1=CC(=O)[C@@H](O)[C@]2(C)C3[C@@H](O)[C@@H]4OC(=O)[C@@H]([C@H]4C)[C@]3(C)C(=O)[C@H](O)[C@@H]12 (some centres not stated),Potency,[5],2.55 µM (active)
same,Potency,[6],inactive
same,Potency,[7],inactive
same,Potency,[8],inactive
same,Potency,[4],inactive
CN1CCN=C(c2ccccc2)c2cc(Cl)ccc21,Potency,[9],inactive
CCCSc1cc(OC)c(CCN)cc1OC,Potency,[9],inactive
O=C(O)CCCO,Potency,[9],inactive
same,Potency,[10],inactive
Cc1ccc2c(c1)[C@]13CCCC[C@@H]1[C@H](C2)N(C)CC3,outcome,[11],inactive
same,outcome,[12],inactive
same,Potency,[1],inactive
CCCCNC(C)(C)[P+](=O)O,Potency,[13],inactive
same,Potency,[10],inactive
CCOP(=S)(OCC)SCSc1ccc(Cl)cc1,Potency,[9],inactive
same,Potency,[13],9.52 µM (active)
same,Potency,[10],inactive
C[N+](C)(C)CC(=O)[O-],"activity change, negative = inhibition",[14],3.78% (inactive)
same,max response,[14]; [20],0.576%
same,max response,[14]; [21],6.22%
same,Potency,[9],inactive
same,Potency,[10],inactive
C[C@@H](N)C(=O)c1ccccc1,Potency,[10],inactive
Oc1ccc2c3c1O[C@H]1[C@@H](O)C=C[C@H]4[C@H](C2)NCC[C@@]341,Potency,[10],inactive
CNC(C)Cc1ccccc1 (configuration not stated),Potency,[9],inactive
same,Potency,[10],inactive
COc1cc(C[C@H](C)N)c(OC)cc1C,Potency,[10],inactive
O=C1CN=C(c2ccccc2)c2cc(Cl)ccc2N1,Potency,[9],inactive
same,Potency,[10],inactive
CN[C@]1(c2ccccc2Cl)CCCCC1=O,Potency,[10],inactive
C[C@]12CCC(=O)C[C@@H]1CC[C@@H]1[C@@H]2CC[C@@]2(C)[C@H]1CC[C@]2(C)O,Potency,[10],inactive
CCOC(=O)C1(c2ccccc2)CCCN(C)CC1 (configuration not stated),Potency,[9],inactive
same,outcome,[11],inactive
same,outcome,[12],inactive
same,Potency,[1],inactive
same,"activity change, negative = inhibition",[15],-23.2%
same,Potency,[10],inactive
CN[C@@]1(c2ccccc2Cl)CCCCC1=O,Potency,[10],inactive
CCN(CC)/[N+]([O-])=N/O,"activity change, negative = inhibition",[14],8.09% (inactive)
same,max response,[14]; [20],-15%
same,max response,[14]; [21],-4.74%
same,Potency,[9],inactive
same,Potency,[10],inactive
CC(N)Cc1ccc2c(c1)OCO2 (configuration not stated),Potency,[9],inactive
same,Potency,[10],inactive
CN1CC[C@@]23CCCC[C@@H]2[C@@H]1Cc1ccc(O)cc13,Potency,[9],inactive
COc1ccc(OC)c(C[C@H](C)N)c1,Potency,[9],inactive
same,Potency,[10],inactive
OCCN(CCO)CCO,Potency,[9],inactive
same,outcome,[11],inactive
same,outcome,[12],inactive
same,Potency,[1],inactive
same,"activity change, negative = inhibition",[15],-24%
same,Potency,[10],inactive
CC(C)C[C@H]1C(=O)N2CCC[C@H]2[C@]2(O)O[C@](NC(=O)[C@@H]3C[C@@H]4c5cccc6[nH]cc(c56)C[C@H]4N(C)C3)(C(C)C)C(=O)N12,outcome,[11],inactive
same,outcome,[12],inactive
same,Potency,[1],inactive
O=P1(N(CCCl)CCCl)NC(OO)CCO1 (configuration not stated),Potency,[9],inactive
same,Potency,[10],inactive
Oc1cc[c]([Hg][Cl])cc1,Potency,[9],8.09 µM (active) and 9.07 µM (active)
CCOc1cc(C=O)ccc1O,Potency,[9],inactive
same,Potency,[13],inactive
same,Potency,[10],inactive
CC(C)=CCN1CC[C@]2(C)c3cc(O)ccc3C[C@H]1[C@H]2C,outcome,[11],inactive
same,outcome,[12],inactive
same,"activity change, negative = inhibition",[15],-30.2% [at 114 µM]
COc1cc(C[C@H](C)N)c(OC)cc1Br,Potency,[9],inactive
C=CCC1([C@@H](C)CCC)C(=O)NC(=O)NC1=O,Potency,[9],inactive
same,Potency,[10],inactive
CNC(C)CC1CCCCC1 (configuration not stated),Potency,[9],inactive
same,outcome,[11],inactive
same,outcome,[12],inactive [at 85.7 µM]
same,Potency,[1],inactive
same,"activity change, negative = inhibition",[15],-28.6% [at 85.7 µM]
same,Potency,[10],inactive
COC(=O)[C@H]1[C@@H](OC(=O)c2ccccc2)C[C@@H]2CC[C@H]1N2C,outcome,[11],inactive [at 114 µM]
same,outcome,[12],inactive [at 114 µM]
same,Potency,[1],inactive
same,"activity change, negative = inhibition",[15],-14.7% [at 114 µM]
same,Potency,[10],inactive
N#Cc1ccc(N2CCN(C(=O)COc3ccc4[nH]cc(CCN)c4c3)CC2)cc1,Potency,[13],19 µM (active)
same,Potency,[7],inactive
same,Potency,[16],inactive
same,Potency,[17],inactive
same,Potency,[18],inactive
same,Potency,[3],inactive
same,Potency,[8],inactive
same,Potency,[19],inactive
